Reference: PubChem BioAssay (NCI)
The panel holds about 83,000 compounds, 20% with a hit somewhere; the sample as a whole holds those more often.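 Cell lines were cultured in 96-well plates, exposed to a single compound concentration, and assessed for percent growth 48 hours later.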 Active and inactive are the calls of the source. How the source made its calls: active means growth percent below 10; inactive means the rest.

Tested on: SR leukemia
Assay: NCI-60 one-dose screen, 48 h (100 = growth as untreated, 0 = no growth, -100 = all killed)
Details: 10 µM unless noted

| Compound | growth |
| --- | --- |
| Nc1nc2c(c3ncccc13)C(c1cccc(Br)c1)Cc1ncccc1-2 (stereo unspecified) | 2.96% (active) |
| O=[N+]([O-])c1cccc(-c2nc3sccn3c2-c2ccnc(NCCCNS(=O)(=O)c3ccc(F)cc3)n2)c1 | 9.01% (active) |
| COc1ccc(-n2cc(-c3ccccc3)c3c(SCC(=O)N/N=C/c4ccc([N+](=O)[O-])cc4)ncnc32)cc1 | 108% (inactive) |
| Nc1c(C(=O)Nc2ccccc2)sc2nc3c(cc12)CN(CCc1ccccc1)CC3 | 90% (inactive) |
| CCOC(=O)c1c2ncccc2n2c(=O)n(-c3ccc(Cl)cc3)nnc12 | 91.4% (inactive) |
| CCN(CC)CCCC(C)Nc1ccnc2c(OC)cccc12 (stereo unspecified) | 97.3% (inactive) |
| OC(c1cccc(C(F)(F)F)c1)c1cnccc1NC1CCCCCC1 (stereo unspecified) | -14.7% (active) |
| COc1ccc(CCN2CCCn3c2nc2ccccc2c3=O)cc1 | 24.8% (inactive) |
| O=C(/C=C\c1cccc([N+](=O)[O-])c1)c1ccccc1 | 12.7% (inactive) |
| CCOC(=O)C(Cc1cc(I)c(O)c(I)c1)NC(=O)c1ccccc1 (stereo unspecified) | 88.9% (inactive) |
| COc1cc(C#N)cc(OC)c1OCCN(CCOc1c(OC)cc(C#N)cc1OC)S(=O)(=O)c1ccc(C)cc1 | 106% (inactive) |
| CN1CCN(Cc2ccc(NC(=O)c3cncc(C#Cc4cncc5nccnc45)c3)cc2C(F)(F)F)CC1 | 63.7% (inactive) |
| CC(=O)C1=C(O)C=C2Oc3c(C(=O)/C=C/c4ccccc4)c(O)c(C)c(O)c3[C@]2(C)C1=O | 30.3% (inactive) |
| COc1ccc(C/C(C)=C(\c2ccc(OCCN3CCCCCC3)cc2)c2ccc(OC(=O)C3CCCCC3)cc2)cc1 | 3.43% (active) |
| O=[N+]([O-])c1cccc(-c2nc3sccn3c2-c2ccnc(NCCCNS(=O)(=O)c3ccc(Br)cc3)n2)c1 | 51.8% (inactive) |
| CCOC(=O)/C=C/C(=O)[C@H](CC(C)C)NC(=O)[C@H](Cc1ccccc1)NC(=O)OCc1ccccc1 | -8.81% (active) |

| Compound | growth |
| --- | --- |
| Cc1cc2cc3cc(C)c(N(C)C)cc3nc2cc1N(C)C | 25% (inactive) |
| C=C1CC2(OC1=O)C(=O)N(CCCCCCCCCCCCN1C(=O)C3(CC(=C)C(=O)O3)c3ccccc31)c1ccccc12 (stereo unspecified) | 2.62% (active) |
| O=C1c2cccnc2C(=O)c2c1c(C(=O)OCCN1CCCCC1)c1ccccn21 | -23.9% (active) |
| COc1ccccc1N1CCN(CCn2c(=O)c3c(c4ccccc4n3C)n(C)c2=O)CC1 | 78% (inactive) |
| C/C(=C(/c1ccc(O)cc1)c1ccc(OCCN(C)C)cc1)c1ccccc1 | 63.7% (inactive) |
| CCOC(=O)c1c2c(n3ccc(NC(=O)CCN4CCOCC4)cc13)C(=O)c1ncccc1C2=O | -2.96% (active) |
| Cc1cc(=O)oc2cc(Oc3nc(-c4cccs4)cn4c(-c5cccs5)cnc34)ccc12 | 45.6% (inactive) |
| CC(C)[C@@H]1CC[C@]2(C(=O)NCCCCN=C(N)N)CC[C@]3(C)[C@H](CC[C@@H]4[C@@]5(C)CCC(=O)C(C)(C)[C@@H]5CC[C@]43C)[C@@H]12 | 33.6% (inactive) |
| Oc1cc(O)c2c(=S)cc(-c3ccc(Cl)cc3)oc2c1 | 36.1% (inactive) |
| CN1CCN(Cc2ccc(NC(=O)c3[nH]ncc3Nc3ccnc4ccsc34)cc2)CC1 | -12.5% (active) |
| Nc1nc2ccc(-c3nc4ccc5[nH]ncc5c4c4c3CCC4)cc2s1 | 20.7% (inactive) |
| Oc1ccc2c(=S)cc(-c3ccc(Br)cc3)oc2c1O | 1.21% (active) |
| Clc1cccc(Nc2nc(Nc3cnc4ccccc4c3)c3[nH]cnc3n2)c1 | 80.8% (inactive) |
| CC(=O)CC(C)(C)c1ccc(Cl)cc1 | 101% (inactive) |
| O=C1C2CC=CCC2C(=O)N1CNc1ccc(Cl)cc1 (stereo unspecified) | 126% (inactive) |
| CN1CCN(Cc2ccc(NC(=O)c3[nH]ncc3Nc3ncnc4c3CCC4)cc2)CC1 | -18.6% (active) |

Tested on: RPMI-8226 leukemia
Assay: as above
Details: 10 µM unless noted

| Compound | growth |
| --- | --- |
| CN(C)c1ccc(C2Nc3ccccc3-n3cccc32)cc1 (stereo unspecified) | 80.2% (inactive) |
| Nc1nc2c(c3ncccc13)C(c1cccc(Br)c1)Cc1ncccc1-2 (stereo unspecified) | 34% (inactive) |
| O=[N+]([O-])c1cccc(-c2nc3sccn3c2-c2ccnc(NCCCNS(=O)(=O)c3ccc(F)cc3)n2)c1 | -29.7% (active) |
| COc1ccc(-n2c(C)nc3c(c(C)nn3-c3ccccc3)c2=O)cc1 | 5.55% (active) |
| COc1ccc(-n2cc(-c3ccccc3)c3c(SCC(=O)N/N=C/c4ccc([N+](=O)[O-])cc4)ncnc32)cc1 | 108% (inactive) |
| Nc1c(C(=O)Nc2ccccc2)sc2nc3c(cc12)CN(CCc1ccccc1)CC3 | 92.2% (inactive) |
| CCOC(=O)c1c2ncccc2n2c(=O)n(-c3ccc(Cl)cc3)nnc12 | 92.8% (inactive) |
| CCN(CC)CCCC(C)Nc1ccnc2c(OC)cccc12 (stereo unspecified) | 103% (inactive) |
| OC(c1cccc(C(F)(F)F)c1)c1cnccc1NC1CCCCCC1 (stereo unspecified) | -30.1% (active) |
| NC(=S)N/N=C/c1cc(-c2cccc(N)c2)ccn1 | 12.2% (inactive) |
| COc1ccc(CCN2CCCn3c2nc2ccccc2c3=O)cc1 | 29.9% (inactive) |
| O=C(/C=C\c1cccc([N+](=O)[O-])c1)c1ccccc1 | 0.104% (active) |
| CCOC(=O)C(Cc1cc(I)c(O)c(I)c1)NC(=O)c1ccccc1 (stereo unspecified) | 89.5% (inactive) |
| COc1cc(C#N)cc(OC)c1OCCN(CCOc1c(OC)cc(C#N)cc1OC)S(=O)(=O)c1ccc(C)cc1 | 90.6% (inactive) |
| CN1CCN(Cc2ccc(NC(=O)c3cncc(C#Cc4cncc5nccnc45)c3)cc2C(F)(F)F)CC1 | 36.9% (inactive) |
| Nc1nc(-c2ccc(F)cc2)cc(-c2cnn(-c3ccccc3)n2)n1 | 105% (inactive) |
| CC(=O)C1=C(O)C=C2Oc3c(C(=O)/C=C/c4ccccc4)c(O)c(C)c(O)c3[C@]2(C)C1=O | 34.9% (inactive) |
| COc1ccc(C/C(C)=C(\c2ccc(OCCN3CCCCCC3)cc2)c2ccc(OC(=O)C3CCCCC3)cc2)cc1 | 40.1% (inactive) |
| O=[N+]([O-])c1cccc(-c2nc3sccn3c2-c2ccnc(NCCCNS(=O)(=O)c3ccc(Br)cc3)n2)c1 | 9.86% (active) |
| CCOC(=O)/C=C/C(=O)[C@H](CC(C)C)NC(=O)[C@H](Cc1ccccc1)NC(=O)OCc1ccccc1 | -19.9% (active) |

| Compound | growth |
| --- | --- |
| Cc1cc2cc3cc(C)c(N(C)C)cc3nc2cc1N(C)C | -0.205% (active) |
| C=C1CCC2C3(C)COC(C)(C)OC3CCC2(C)C1C/C=C1/C(=O)OCC1OC(C)=O (stereo unspecified) | -42% (active) |
| C=C1CC2(OC1=O)C(=O)N(CCCCCCCCCCCCN1C(=O)C3(CC(=C)C(=O)O3)c3ccccc31)c1ccccc12 (stereo unspecified) | 3.98% (active) |
| O=C1c2cccnc2C(=O)c2c1c(C(=O)OCCN1CCCCC1)c1ccccn21 | -29.9% (active) |
| COc1ccccc1N1CCN(CCn2c(=O)c3c(c4ccccc4n3C)n(C)c2=O)CC1 | 109% (inactive) |
| C/C(=C(/c1ccc(O)cc1)c1ccc(OCCN(C)C)cc1)c1ccccc1 | 85.1% (inactive) |
| CCOC(=O)c1c2c(n3ccc(NC(=O)CCN4CCOCC4)cc13)C(=O)c1ncccc1C2=O | 31.8% (inactive) |
| Cc1cc(=O)oc2cc(Oc3nc(-c4cccs4)cn4c(-c5cccs5)cnc34)ccc12 | 70.3% (inactive) |
| CC(C)[C@@H]1CC[C@]2(C(=O)NCCCCN=C(N)N)CC[C@]3(C)[C@H](CC[C@@H]4[C@@]5(C)CCC(=O)C(C)(C)[C@@H]5CC[C@]43C)[C@@H]12 | 36.3% (inactive) |
| Oc1cc(O)c2c(=S)cc(-c3ccc(Cl)cc3)oc2c1 | -4.71% (active) |
| COc1ccc(-c2cn3c(-c4ccc(OC)cc4)cnc3c(Oc3ccc4c(C)cc(=O)oc4c3)n2)cc1 | 63.7% (inactive) |
| CN1CCN(Cc2ccc(NC(=O)c3[nH]ncc3Nc3ccnc4ccsc34)cc2)CC1 | 19.2% (inactive) |
| Nc1nc2ccc(-c3nc4ccc5[nH]ncc5c4c4c3CCC4)cc2s1 | -49% (active) |
| Oc1ccc2c(=S)cc(-c3ccc(Br)cc3)oc2c1O | -8.44% (active) |
| Clc1cccc(Nc2nc(Nc3cnc4ccccc4c3)c3[nH]cnc3n2)c1 | 78.3% (inactive) |
| COc1ccc(-c2cc(NC(=O)Nc3ccc(O)cc3)no2)cc1 | 82.1% (inactive) |
| CC(=O)CC(C)(C)c1ccc(Cl)cc1 | 98.3% (inactive) |
| O=C1C2CC=CCC2C(=O)N1CNc1ccc(Cl)cc1 (stereo unspecified) | 116% (inactive) |
| CN1CCN(Cc2ccc(NC(=O)c3[nH]ncc3Nc3ncnc4c3CCC4)cc2)CC1 | -9.23% (active) |
